Pf growth 96h = P. falciparum growth inhibition at 96 hour, primary screen for plastid delayed-death inhibitors; P. falciparum luciferase reporter growth, 96 h; Potency, µM (titrated, usually from 28.7 µM), inactives show at the top dose activity change, negative = inhibition, most hits filed as inhibitors; 320,000 compounds, 6.9% hits; AID 504834
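Two parasite generations (96 h, 37 C, 5% CO2) of compound exposure in infected erythrocytes (0.05% parasitemia, 2% hematocrit). Luciferase-reporter P. falciparum; decreased luminescence indicates inhibited growth, aimed at apicoplast-acting delayed death.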
AMA1-RON2 inh = disrupts binding of P. falciparum AMA1 to RON2 | 360,000 compounds, 0.2% hits | Potency, µM (highest dose often 58.2 µM), for the others: top-dose activity change, negative = inhibition, actives largely listed as inhibitors | AID 720542 | AlphaScreen AMA1-biotinylated RON2 peptide binding;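 further: 0% = vehicle wells and -100% = peptide control; nearly all actives have a fitted effect of over 45% in size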
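AMA1 (3D7) with his tag at 25 nM final met compounds first, then biotinylated RON2 peptide at 25 nM; detection used donor plus acceptor beads, 10 µg/mL apiece, read by AlphaScreen after 30 min at room temperature.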
HCV inhibitor = HCV inhibition | Potency, µM (doses to about 41.8 µM), without a hit: at the highest dose activity change, negative = inhibition, usual class: inhibitors | 340,000 compounds, 3.4% hits | Huh7.5.1 HCVcc-Cre infection, luciferase reporter, 44 h | AID 651820
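1,000 cells/well; 4 h culture; + compound; + HCVcc-Cre (~0.5 moi); 44 h; luciferase substrate, RT 15 min; read 15 sec.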
Pf growth 48h = P. falciparum growth inhibition at 48 hours (one generation); 310,000 compounds, 5.9% hits; P. falciparum luciferase growth in erythrocytes, 48 h; AID 504832; Potency, µM (titrated, usually from 28.7 µM), without a hit: at the highest dose activity change, negative = inhibition, hits mostly inhibitors
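Parasite viability was followed by luminescence of a genomically integrated firefly luciferase. Cultures held 0.1% parasitemia at 2% hematocrit (final), incubated under 5% CO2 at 37 C.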
An asterisk follows results filed as active; u = inconclusive; x = no result given; [ ] = another dose, or the depositor's remark. Only some compounds are listed: those with a hit (about 11% of all), similar ones and a draw of the others. The call rests on the fitted dose curve; in most records, active means well fitted curve in the direction sought with a large enough effect; inconclusive means small, poorly fitted or top-dose-only effect, or another doubt; inactive means no such curve, though single readings can be large; an effect the other way counts as inactive or inconclusive. Unless noted, on the % scale 0 is the no-effect control and ±100 the full control effect; potency means the concentration at half of the fitted maximal effect.

SMILES	Pf growth 96h	AMA1-RON2 inh	HCV inhibitor	Pf growth 48h
Cc1cccc(NC(=O)c2cccc(N3C(=O)C4C5C=CC(C6CC56)C4C3=O)c2)c1 (stereo unspecified)	u	2.4%	11.2µM*	16.1%
COc1ccccc1-c1cn[nH]c1-c1ccc(OCc2ccc(F)cc2)cc1O	10.4µM*	77.1%	u	13.1µM*
CCN(CC)C(=O)C1CCCN(C(=O)c2cc(COc3cccc(OC)c3)on2)C1 (stereo unspecified)	9.28µM*	-1.5%	-12.5%	20.2%
C=CCN1C(=O)NC(c2ccc(OC)cc2)(C(F)(F)F)S/C1=C(\C#N)c1nnc(N2CCOCC2)n1-c1ccccc1 (stereo unspecified)	u	53.1%	30.2%	-1.5%
O=C1NC(=Nc2cccc(Cl)c2)SC1Cc1cccc(Cl)c1Cl (stereo unspecified)	10.4µM*	6.0%	-25.0%	-10.2%
O=C(C[n+]1cc(-c2ccc(Cl)cc2)n2c1CCC2)Nc1nc(-c2ccccc2)cs1	u	-5.6%	u	u
Cc1ccc(-c2nnn(CC(=O)N(Cc3cccs3)C(C(=O)NC3CCCC3)c3ccncc3)n2)cc1 (stereo unspecified)	u	-6.7%	u	5.86µM*
CCCS(=O)(=O)NC(=O)C1(C)CCN(C(=O)Cc2ccc(OC)cc2)C1 (stereo unspecified)	x	-1.5%	x	x
Cc1ccc(OCC(=O)NCCO)cc1C	1.31µM*	-0.1%	24.1%	x
O=C(N/N=C\c1cn(-c2ccccc2)nc1-c1ccccc1)c1ccc(Br)o1	4.15µM*	-6.1%	3.98µM*	9.28µM*
CCNC(=S)N/N=C/c1c(Cl)cccc1Cl	u	64.4%	-15.9%	0.5%
Cc1ccc(S(=O)(=O)Oc2ccccc2C=C2C(=O)N(C)C(=O)N(C)C2=O)cc1	11.7µM*	-10.9%	0.1%	-12.9%
COc1ccc(-c2cc(C(=O)N(C)CC(=O)Nc3ccccc3C(F)(F)F)c3ccccc3n2)cc1OC	x	70.3%	u	x
Cc1ccc(C)c(Cn2nnc3c(=O)[nH]c(C(=O)NCC4CCCO4)nc32)c1 (stereo unspecified)	u	12.8%	-6.2%	u
CCc1ccc(-c2cc(C)no2)cc1S(=O)(=O)N1CCN(c2cccc(C)c2C)CC1	11.7µM*	-9.9%	-0.3%	5.22µM*
COc1ccc(-c2ccc(SCC(=O)NC3CCCC3)nn2)cc1	x	-5.9%	x	x
COc1cc(OC)c(C(=O)Nc2cccc3ccccc23)cc1OC	-8.9%	-1.6%	-26.1%	16.7%
CCOc1ccc(OCC)c(NS(=O)(=O)c2cn(C)cn2)c1	u	-7.1%	13.4%	10.3%
CCCCC(C(=O)NC1CCCC1)N(Cc1ccco1)C(=O)Cn1nnc(-c2ccc(F)cc2)n1 (stereo unspecified)	11.7µM*	-7.9%	-4.3%	x
COc1ccc(NC(=O)/C=C/c2c(Cl)nc3ccccn23)cc1	-18.6%	-9.3%	u	0.8%
COc1ccccc1CN1CCCC(C(=O)c2ccccc2SC)C1 (stereo unspecified)	u	-16.3%	-44.7%	u
C=CCN1C(=O)/C(=C\c2ccc(Cl)cc2)N=C1SCC(=O)NC1CCCCC1	34.7%	4.3%	6.6%	x
COc1ccc(S(=O)(=O)N(C)CC(=O)N2CCCCCC2)cc1OC	9.28µM*	-2.9%	4.4%	-4.3%
Cc1cccc(NC(=O)c2ccc(S(=O)(=O)N3CCCC3)cc2)c1C	-19.8%	-3.9%	-3.2%	-6.9%
O=C(O)CC1(CC(=O)Nc2ccccc2Br)CCCC1	x	-4.8%	18.8%	x
SMILES	Pf growth 96h	AMA1-RON2 inh	HCV inhibitor	Pf growth 48h
CCOC(=O)N1CCN(C(=O)COc2ccc3c(c2)C(=O)CC(C)(C)O3)CC1	25.0%	0.0%	14.2%	u
C=CCN1C(c2ccc(Br)cc2)=CS/C1=C(/C#N)c1nnc(N2CCOCC2)n1-c1ccccc1	u	23.0%	u	u
O=C(NCC1CCCO1)c1nc2c(nnn2Cc2ccccc2Cl)c(=O)[nH]1 (stereo unspecified)	13.1µM*	7.4%	7.7%	-24.2%
Cn1c(=O)c2cc(S(=O)(=O)NC(C(=O)N3CCCCCC3)c3ccccc3)ccc2n(C)c1=O (stereo unspecified)	10.4µM*	1.4%	14.3%	x
CCc1ccc(-c2cc(C)no2)cc1S(=O)(=O)N1CC(=O)Nc2ccccc21	53.9%	4.9%	1.8%	-23.3%
CC(C)(C)c1csc(NC(=O)c2cccnc2)n1	14.7µM*	0.1%	-0.4%	u
CCCCCCN1C[C@H](O)[C@@H](n2cc(C3CC3)nn2)C[C@@H]1c1ccc(OC)cc1	x	-6.5%	x	x
Cc1ccc(OCC(=O)Nc2cc(C(C)(C)C)on2)cc1C	6.0%	-6.2%	-17.7%	5.22µM*
O=C(CCc1c[nH]c2ccccc12)N[C@@H](Cc1c[nH]c2ccc(O)cc12)C(=O)O	4.65µM*	4.0%	10.6%	3.7µM*
O=C(CN(Cc1ccco1)C(=O)Cn1nnc(-c2ccc(F)cc2)n1)NC1CCCC1	x	-2.7%	3.9%	4.3%
NC(CCc1ccccc1)c1csc(Nc2ccccn2)n1 (stereo unspecified)	x	66.6%	x	x
CC(=O)NC(c1cccs1)c1cc(F)c2cccnc2c1O (stereo unspecified)	4.65µM*	x	x	2.94µM*
C=CCN1C(=O)/C(=C/c2ccc(OC)cc2)S/C1=N/c1nccs1	11.7µM*	-5.3%	0.4%	12.2%
Cn1nc(-c2ccccc2)c(C#N)c1Sc1cccc(Cl)c1	10.4µM*	28.7%	-22.4%	u
COc1ccccc1N1CCN(Cc2ccco2)CC1	-1.2%[5.75 µM]	u	8.7%	2.33µM*
CCC(C(=O)NCC1CCCO1)n1nc(C)c2sc3ccccc3c2c1=O (stereo unspecified)	u	5.7%	-24.8%	-9.1%
CCOC(=O)[C@]12Cc3cc(N(C)C)ccc3[C@H]1N(Cc1ccccc1)C(=O)c1ccccc12	x	u	11.2µM*	x
O=C(c1ccccc1Cl)N1CCC(n2cccc2)CC1	68.4%	-3.7%	10.7%	13.3%
CCCCCC(=O)Nc1ccc(S(=O)(=O)NC2=NCCCCC2)cc1	-24.3%	-3.0%	8.4%	u
C[C@@H]1CC[C@]2(C(=O)O)CC[C@]3(C)C(=CCC4[C@]56CC[C@@](O)(OC5)C(C)(C)C6CC[C@]43C)C2[C@H]1C (stereo partly specified)	-1.4%	-14.9%	2µM*	u
Cc1ccc(F)c(C2C3C=CCC(c4cccc(-c5ccc(N(C)C)cc5)c4)C3C(=O)N2Cc2ccccc2)c1 (stereo unspecified)	2.94µM*	u	3.7%	2.94µM*
OC(CNCc1ccc(Cl)cc1)C(F)(F)F (stereo unspecified)	11.2%	0.0%	15.1%	12.3%
O=C(Nc1ccnn1C1CCN(C2CCC2)CC1)c1ccccc1	11.7µM*	-1.7%	x	-3.3%
COc1ccccc1-c1cn[nH]c1-c1ccc(OCc2ccc([N+](=O)[O-])cc2)cc1O	-12.8%	56.9%	17.9%	u
CC(C)Cn1c(SCC(=O)N2CCN(S(=O)(=O)c3ccccc3)CC2)nc2ccccc21	x	0.8%	u	3.29µM*
CC(Oc1ccc(Br)cc1)C(=O)Nc1ccc(N2CCOCC2)cc1N1CCOCC1 (stereo unspecified)	10.4µM*	-16.4%	u	11.7µM*
OCCN1CCN(c2ncnc3c2ncn3[C@H]2CN(Cc3ccc(F)cc3)C[C@@H](CO)O2)CC1	x	-7.6%	x	x
